Laboratory results taken from PubChem BioAssay (NCATS).
Results filed as inconclusive are left out. Where a call stands in place of a potency, no number is given. Active and inactive are the calls of the source. Calls follow the shape of the dose curve; as a rule, active = well fitted cell-killing curve with a large enough effect; inconclusive = small, poorly fitted or top-dose-only effect; inactive = no such curve, though single readings can be large or run the other way. *1 amine or outer side, *2 acyl side, *3 side chain or, on linkers, in order; H or OH if unused. Where a SMILES comes first, the peptide text is derived from it. Bridges are numbered along the chain shown (N, C = ends). [ ]: non-standard residue; d: D form. The star is where a group is joined. ξ: configuration not given here. X10 = NC1=NCCC(C(N[*:1])C(=O)[*:2])N1; ΔAla(3-NHCONH2) = NC(=O)NC=C(N)C(=O)O; ξβ3hOrn = NCCCC(N)CC(=O)*; Dap = NC[CH](N)C(=O)O
Potency is read from the fitted curve at half-maximal effect.

Experiment: qHTS of pediatric cancer cell lines to identify multiple opportunities for drug repurposing: Primary screen for NB1643 cells (AID 1347099); also: nearly all actives have a fitted effect of over 50% in size
Details: NB1643 neuroblastoma viability, CellTiter-Glo luminescence, 48 h; series mostly up to 46 µM
Excerpt: Drug repurposing or repositioning has been offered as a strategy for drug development in oncology programs. This approach has special potential for childhood cancers and other rare or orphan diseases, where the expected return on new drug development has been a disincentive to pharmaceuticals. […] In this project we exploit the poly-pharmacology of drugs to discover new indications via phenotypic screening of a panel of 19 well-characterized cell lines derived from solid tumors seen in children and adolescents. The goal is to identify approved drugs with previously unrecognized anticancer properties that has the potential to reveal new mechanisms and biological processes involved in carcinogenesis or drug resistance. We employed a titration-based paradigm (quantitative high-throughput screening or qHTS), where all compounds were tested at multiple concentrations for their effect on cell viability. Concentration-response curves (CRCs) were derived directly from the primary screen, and both potency and efficacy values were used to identify compounds with robust bioactivity profiles. We screened the NIH Chemical Genomics Center (NCGC) Pharmaceutical Collection (NPC) and Mechanism Interrogation Plate (MIPE) small molecule collections of approved and investigational compounds against these cell lines; and measured metabolically active cells after 48 hours of compound treatment as a proxy for cell viability. […] Assay Submitter: Nathalia J. Martinez, National Center for Advancing Translational Sciences, National Institutes of Health, Rockville, MD, USA; email: natalia.martinez@nih.gov Shen, M et al. Quantitative high-throughput phenotypic screening of pediatric cancer cell lines identifies multiple opportunities for drug repurposing. Oncotarget 2017 Dec 19;9(4):4758-4772. PMID 29435139.
The cells were obtained from University of North Carolina (UNC), Pediatric Preclinical Testing Program (PPT), and Coriell Institute (CI). qHTS cell viability assay: Cells were assayed in growth media at a density of 500-1,000 cells/well. Five microliters of cells were dispensed into 1,536-well, white, solid-bottom, TC-treated plates (Greiner Bio One) using a multidrop dispenser and incubated at 37 degrees C, 5% CO2, under a humidified atmosphere for 5 hours. Twenty-three nanoliters of compounds and controls (neutral control DMSO or positive control bortezomib at final concentration of 2.3 µM) were subsequently transferred by Kalypsys pintool. For primary screens, the MIPE collection was tested at 11-point dilutions (final concentrations range from 0.78 nM to 46 µM) and the NPC collection at 8-point dilutions (final concentrations range from 0.59 nM to 46 µM). Compounds tested in follow-up screens were assayed at 11-point dilutions. Cells were incubated for 48 hours, followed by addition of 3 µL of CellTiter-Glo (Promega). After a 15 min incubation at room temperature, samples were analyzed for luminescence intensity using a ViewLux High-throughput CCD imager equipped with clear filters.
With `CCCCCCCCCCCCCCCC[n+]1ccccc1` the Potency was “inactive”. For `CC(C)=CCC/C(C)=C/CC/C(C)=C/CCC(=O)OC/C=C(\C)CCC=C(C)C`, the Potency was “inactive”. With `NCCCC(N)CC(=O)NCC1NC(=O)C(CO)NC(=O)C(N)CNC(=O)C(C2CCN=C(N)N2)NC(=O)C(=CNC(N)=O)NC1=O` (stereo not drawn) (H-[Dap]S[Dap](ξβ3hOrn)[ΔAla(3-NHCONH2)][X10]; lactam 1-C; configuration not given here) the activity change, negative = cytotoxic was 13.7% [at 0.597 µM] (inactive). In the case of `COc1cc(C=O)ccc1O`, the Potency is reported as “inactive”. For `CCCC(=O)OCOC(=O)C1=C(C)NC(C)=C(C(=O)OC)C1c1cccc(Cl)c1Cl` (stereo not given), the Potency was “inactive”. For `CC(=O)c1ccc(O)c(C(N)=O)c1`, the Potency was “inactive”. In the case of `O=c1[nH]c(=O)n([C@H]2O[C@H](CO)[C@@H](O)[C@@H]2O)cc1/C=C\Br`, the Potency is reported as “inactive”. In the case of `O=C(O)CCC(=O)OC[C@@H](NC(=O)C(Cl)Cl)[C@H](O)c1ccc([N+](=O)[O-])cc1`, the Potency is reported as “inactive”. In the case of `CO[C@@]1(NC(=O)CSC[C@@H](N)C(=O)O)C(=O)N2C(C(=O)O)=C(CSc3nnnn3C)CS[C@@H]21`, the Potency is reported as “inactive”. With `Cc1cc(O)c2c(O)c3c(O)cccc3cc2c1` the Potency was “inactive”. For `COc1cc(NS(=O)(=O)c2ccc(N)cc2)nc(C)n1`, the Potency was “inactive”. In the case of `CC(Oc1c(Cl)cccc1Cl)C1=NCCN1` (stereo not given), the Potency is reported as “inactive”. For `O=C(CCCl)NCCc1ccccc1`, the Potency was “inactive”. For `Cc1nc2n(c(=O)c1CCN1CCC(C(=O)c3ccc(F)cc3)CC1)CCS2`, the Potency was “inactive”. In the case of `CCC(=O)O[C@H]1[C@H](O[C@@H]2[C@@H](C)[C@H](O[C@H]3C[C@@](C)(OC)[C@@H](O)[C@H](C)O3)[C@@H](C)C(=O)O[C@H](CC)[C@@](C)(O)[C@H](O)[C@@H](C)C(=O)[C@H](C)C[C@@]2(C)O)O[C@H](C)C[C@@H]1N(C)C`, the Potency is reported as “inactive”. With `O=C(O)Cc1ccccc1Oc1ccc(Cl)cc1Cl` the Potency was “inactive”. In the case of `c1ccc(C(O[C@H]2CCCN(CCc3ccc4c(c3)OCO4)C2)c2ccccc2)cc1`, the Potency is reported as “inactive”. For `CC(=O)N[C@@H](CO)C(=O)N[C@@H](CC(=O)O)C(=O)N[C@@H](CCCCN)C(=O)N1CCC[C@H]1C(=O)O` (Ac-SDKP-OH), the Potency was “inactive”. For `Nc1nc(=O)n([C@@H]2O[C@H](CO)[C@@H](O)[C@@H]2F)cc1I`, the Potency was “inactive”. For `Nc1nc2ccccc2n1Cc1ccc(F)cc1`, the Potency was “inactive”. With `C=CCNc1nc(NCC=C)nc(N2CCN(C(c3ccc(F)cc3)c3ccc(F)cc3)CC2)n1` the Potency was “inactive”. For `O=C1CCCc2c(O)cccc21`, the Potency was “inactive”. For `Cc1[nH]cnc1-c1ccc(Cl)cc1`, the Potency was “inactive”. For `CN=C(N)NC(=O)Nc1c(C)cccc1C`, the Potency was “inactive”. For `CCc1cccc2c(CCO)c[nH]c12`, the Potency was “inactive”. With `CC[C@@]1(O)C(=O)OCc2c1cc1n(c2=O)Cc2c-1nc1ccccc1c2/C=N/OC(C)(C)C` the Potency was 0.0531 µM (active). With `O=C(OCC1(COC(=O)c2cccnc2)CCCC(COC(=O)c2cccnc2)(COC(=O)c2cccnc2)C1O)c1cccnc1` the Potency was “inactive”. With `COc1c(N2C[C@@H]3CCCN[C@@H]3C2)c(F)cc2c(=O)c(C(=O)O)cn(C3CC3)c12` the Potency was “inactive”. In the case of `O=C(c1cc(O)c(O)c(O)c1)c1ccc(O)c(O)c1O`, the Potency is reported as “inactive”. With `CCOC(=O)N1CCC(Nc2ccc(Cl)cc2N)CC1` the Potency was 8.41 µM (active). In the case of `Cc1ncc(CO)c(CO)c1O`, the Potency is reported as “inactive”. With `COCCc1ccc(OCC2CO2)cc1` (stereo not given) the Potency was “inactive”. For `Cc1ccc(Cl)c(OCC(O)CNC(C)(C)C)c1` (stereo not given), the Potency was “inactive”. With `COC(=O)C1=C(C)NC(COC(N)=O)=C(C(=O)OC(C)C)C1c1cccc(Cl)c1Cl` (stereo not given) the Potency was “inactive”. With `CC[N+](CC)(CC)CCOC(=O)C(C1CCCC1)C1CCCC1` the Potency was “inactive”. For `CO[C@@H]1[C@@H](OC)[C@H](C)[C@@](O)(CC(=O)O)O[C@H]1[C@H](C)[C@H]1O[C@@]2(CC[C@@](C)([C@H]3CC[C@@](C)([C@@H]4O[C@@H]([C@H]5O[C@](C)(O)[C@H](C)C[C@@H]5C)C[C@@H]4OC4C[C@H](OC)[C@@H](OC)[C@H](C)O4)O3)O2)C[C@H](O)[C@H]1C` (stereo not given in full), the Potency was 0.841 µM (active). For `CC(CC1c2ccccc2CCc2ccccc21)CN(C)C` (stereo not given), the Potency was “inactive”. For `CC(=O)N(c1onc(C)c1C)S(=O)(=O)c1ccc(N)cc1`, the Potency was “inactive”. For `CN(C)CCCOC1(Cc2ccccc2)CCCCCC1`, the Potency was “inactive”. For `CNC[C@H](O)[C@@H](O)[C@H](O)[C@H](O)CO`, the Potency was “inactive”.
